# In the supplement of paper PMC6555819:
# Tested on: VDR:RXRa (NR concentration 270 nM, RXRa partner concentration 90 nM)
# Assay: PBM binding z-score (relative to random genomic background probes); higher = stronger binding; sequences stand for … in GC…GCGATTGACAGCGTAGAATGAAGG
# Description: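 Protein-binding microarray (Agilent 4x180K custom design, double-stranded 60-nt probes: 5' GC cap, 34-nt variable region, 24-nt constant primer region; full probe sequence given). Purified or IVT nuclear receptor:RXRα heterodimers (3:1 NR:RXRα, mostly 270:90 nM) or homodimers were incubated for 1 h in PBS with 2% milk and no ligand, then detected with Alexa488 antibodies. Fluorescence from o1-orientation probes (~5 replicates averaged) was converted to z-scores against 500 random hg19 background probes. Variable regions are seed direct-repeat (DR0–DR5) sites, all their single-nucleotide variants and half-site ablations.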
row,Sequence,PBM binding z-score
1,ACTATTAGTTGAGACGAGGGCAATCGATAGGTTG,0.793
2,GCATATGGGTAATACAAGGTGAAAGTCCGATTGT,0.212
3,GCATATAGGTAATACATGGTGAAAGTCCGATTGT,-0.0137
4,TCATATAGGTAAAAGGTGAAAGCCGGTGTGGTAA,1.62
5,GTACCAAGGTGAATAGGTCGATGATGAGTAGGCG,0.674
6,TATACAGGGTCCAAGGCCAGAGTACGAATGTCGA,0.821
7,GTACCAAGGAGAATAGGTCGTTGATGAGTAGGCG,0.0366
8,TCTATTAGCTGATTAGGGCAACCGAAACAGCGGA,0.11
9,CTCGGAAGGTCGGTTGAGGTGAGTATACGGATAA,1
10,ATCTCTGGGTAAAAGTTCAGTGAATCCCGAGGAT,1.25
11,CAAACTACGTCAAGGTCAAAGTCGGTTTGTGCCA,4.45
12,CAGCCTCGGTCAGGGCCAGTATAGGAGGAACGTT,-0.628
13,ACCCGGAGGACAAAGGTCAGAGCTACGCCAGTGA,3.2
14,ATCTCTAGGGAAAGTTCAGTGAAAGATCGATAGA,1.12
15,ACTATTAGTTGAATTAGGGCAACCGATACGACGC,0.274
16,AGTCAAAGTTCTCTAGGTAACGTAAGATTCAGCT,-0.0211
17,TCATATAGGTCATACAGGTGAAAGTCGGCATCTA,5.01
18,ATCTCTAGGTTACCAAGTTCAGTGAATGCCGAAC,5.85
19,TCTTGTAGAGCAGCAGGTTAAGAAAGCTGGCCAA,-0.353
20,CCGAGTAGGTAATGGGGCATTCAGGCAACGGTGA,-0.509

row,Sequence,PBM binding z-score
1,CCTCAAAGTTCAACTAAGGTAACGTAAAGCACGC,4.88
2,CAGCCTAGGTCAGAGCCAGTATAGGAGGAACGTT,0.207
3,CCGACTGGGGAATAAGGTTACCATAAGCCAGCCC,0.185
4,GGAACGAGGGTAAGTTGATAGCAGAGTTTGATGG,-0.217
5,TCTTGTAGATCAGTAGAGGTTAAGAAAGTGCGCT,1.51
6,ATCTCTAGGTAAAGTGCAGTGAAAGATCGATAGA,0.146
7,TAGCCTAGGTCAGATCGGGCCAGTATTCGCTATA,0.465
8,TCATATAGGTAAATGCTAGGTGAAGGTCCGATCT,0.873
9,CCTACTGGGCCATTCAGAGGTCATTGAGCATATG,4.17
10,CCTACTGGGCCACGAAAGGTCATTGACTCAGTGA,4.12
11,ATATGTAGGTTACACCCGGGTCATTCAGGCTATG,4.27
12,GCTGCTAGGTCGGGTTGGTCAGCTAACGGGTACG,-0.0515
13,ATATGTAGGTTAGCTGGGGTCATGCAGACTAGGC,5.85
14,AGAATGCGGTTATACGTAGATCAGGGAAGAAAGT,-0.334
15,TCGAGTAGGTTAGGGGGATTCAGAATGGCGTCGA,0.8
16,ATCGAAAGGTCGAAGAGGTGAGTATACACCGTTT,4.47
17,CGTCCAAGGTCAAGGTCAGGGAAAGAGACTCGAA,4.97
18,ATCGAAAGGTCGACGGTGAGTATACCCACCCGAA,2.62
19,CCTCGGAGGACAGAAGGTCAGTGCTGTCCGCTTT,0.863
20,TGTCAAAGTTCACAGGTAACGTAAGTATCCACAC,4.54
